# HIF-2a inh: HIF-2a inhibition. 360,000 compounds, 0.72% hits. 786-0 RCC cells HIF-2a reporter, luciferase luminescence, overnight. AID 624352. inhibition, % at 18.8 µM;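 active = inhibition of the luminescence signal of 40% or more relative to plate controls, in a single-dose primary screen at 18.75 µM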
# Peg3 promoter: reduces Peg3 promoter-driven luciferase expression in HeLa. inhibition, % at 20 µM. 360,000 compounds, 1.7% hits. AID 588405. HeLa PEG-Prom luciferase reporter, luminescence, overnight;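 active = inhibition of at least 50% at 20 µM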
# Shn3 3UTR inh: inhibitors of Schnurri-3 3'UTR reporter in osteoblasts | 360,000 compounds, 0.52% hits | inhibition, % at 12.5 µM | AID 588674 | Clone20 osteoblast Shn3 3'UTR firefly luciferase, 24 h;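 active = mean inhibition of at least 75% with every replicate also reaching 75%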
# CF NFkB inh: inhibitors of cystic fibrosis induced NF-kB | KKLEB NF-kB-GFP reporter, PAF-induced, GFP fluorescence overnight | inhibition, % at 5 µM | 360,000 compounds, 0.86% hits | AID 588850;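 active = at least 50% inhibition at 5 µM, scaled per plate between neutral and stimulator controls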;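 also: PAF is a Pseudomonas aeruginosa culture filtrate used as stimulus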
# KKLEB tox: CF airway cell cytotoxicity counter-screen | KKLEB CF airway cells viability, ATPlite luminescence, overnight; stronger effect = lower value; cells stimulated with P. aeruginosa culture filtrate | activity change (cytotoxicity), % at 5 µM | 360,000 compounds, 0.36% hits | AID 602141;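 active = corrected activity change at or below -50% at 5 µM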
# Hits are given with their value; 0 = inactive; ? = inconclusive; - = not tested or not shown. Only some compounds are listed: those with a hit (about 2.6% of all), similar ones and a draw of the others.
SMILES,HIF-2a inh,Peg3 promoter,Shn3 3UTR inh,CF NFkB inh,KKLEB tox
Cc1cc(C)c(Cn2c(C(=O)O)c(C=O)c3ccccc32)c(C)c1,0,0,0,0,0
CCOC(=O)C1C(=O)NC2(C)CC1c1cc(OC)ccc1O2 (stereo not given),0,0,89,0,0
COC(=O)C1=C(c2cccc(C#N)c2)C[C@@H]2CC[C@H]1N2C(=O)NCCO,0,0,0,0,0
N=c1c2c(n(Cc3ccc(Cl)cc3Cl)c3c1CCC3)CCCC2,0,0,86,0,0
Cc1cccc(C)c1-n1nnnc1C(CCc1ccccc1)N1CCC(n2c(=O)[nH]c3ccccc32)CC1 (stereo not given),0,98,0,0,0
CC[n+]1c(/C=C/C=C/c2ccc(N(C)C)cc2)sc2ccccc21,0,65,0,0,0
COc1ccccc1-n1c(-c2ccccc2Cl)nc2ccccc2c1=O,0,0,0,0,0
CCC(C)NC(=O)CCC(=O)OC1O[C@H]2OC3(C)CC[C@H]4[C@H](C)CCC(C1C)C24OO3 (stereo not given in full),0,0,0,0,0
CC(=O)Nc1cc(C(=O)N2CCC3(CC2)OCCO3)ccc1Sc1ccc(C)cc1,0,0,0,0,0
CCOC(=O)[C@]12Cc3cc(C)ccc3[C@H]1N(C1CCCCC1)C(=O)c1cc(OC)ccc12,85,-,-,-,-
CC1=C(N2CC2)C(=O)C(CO)=C(N2CC2)C1=O,89,100,96,97,-104
O=c1[nH]c2ccccc2n1C1CCN(C(CCc2ccccc2)c2nnnn2-c2ccc3c(c2)OCCO3)CC1 (stereo not given),0,90,0,60,-90
CC(=O)OC1C(O)C(C)OC(OC2C(OC(=O)C3CCC4C(C3)OC3(CC(OC(=O)/C=C/c5ccccc5)C(C)CO3)C43CO3)OC(C)C(O)C2OC(C)=O)C1O (stereo not given),65,93,96,90,0
CC(=O)c1cn(Cc2ccccc2C#N)c2ccccc12,0,0,0,0,0
CCC(C)C(NC(=O)CCCNC(=O)CCC(=O)OC1O[C@H]2OC3(C)CC[C@H]4[C@H](C)CCC(C1C)C24OO3)C(=O)O (stereo not given in full),0,0,87,0,0
COc1ccc2[nH]c(C)c(CCNCc3cccnc3)c2c1,0,0,0,0,0
CCCCC1(CCCC)C(=O)NC(=Nc2cccc(C)c2)NC1=O,0,0,0,0,0
CCN1/C(=C\C=C\C2=[N+](CC)c3ccccc3C2(C)C)C(C)(C)c2ccccc21,74,97,96,0,0
O=C1NC(=O)N(Cc2ccco2)C(=O)/C1=C/c1ccc(-c2cccc([N+](=O)[O-])c2)o1,65,0,0,0,0
S=C=Nc1cccc(C2(N3CCCCC3)CCCCC2)c1,0,64,0,0,0
OC(Cn1c2ccccc2c2ccccc21)C[n+]1cccc2ccccc21 (stereo not given),0,59,0,0,0
C[C@@H]1COc2cccc(N3CCN(C)CC3)c2S(=O)(=O)N1,0,-,-,-,-
CCOc1ccc(-c2cc(C)[n+](CCO)c(-c3ccc(OCC)cc3)c2)cc1,0,0,0,0,0
Brc1ccc2c(c1)C(OC1CN3CCC1CC3)c1ccccc1CS2 (stereo not given),0,110,0,0,0
CCN(CC)CCCNC(=O)c1c(O)c2ccccc2n(Cc2ccccc2)c1=O,0,54,0,0,0
SMILES,HIF-2a inh,Peg3 promoter,Shn3 3UTR inh,CF NFkB inh,KKLEB tox
CCOC(=O)N(C)c1ccc(C(O)(C(=O)OCC)C(F)(F)F)cc1 (stereo not given),0,0,0,0,0
COC(=O)C1=C(c2ccc(OCc3ccccc3)cc2)C[C@@H]2CC[C@H]1N2C(=O)NC1CCN(Cc2ccccc2)CC1,0,86,0,0,0
CC1CN(c2cc([N+](=O)[O-])ccc2Cl)CC(C)N1 (stereo not given),0,0,0,0,0
COc1cc2c(cc1OC)C1C(=O)c3ccc4c(c3OC1CO2)CC(C(C)C)O4 (stereo not given),0,0,85,0,0
COc1ccc(CN2CCCC(C(=O)c3ccc(Cl)cc3)C2)c(O)c1 (stereo not given),0,0,0,0,0
C[N+](C)(C)CC#CCOC(=O)Nc1cccc(Cl)c1,0,84,0,0,0
CC12CC[C@H]3[C@@H](CCC4(O)C[C@H](O)CCC34/C=N/NC(=O)c3ccccc3F)C1(O)CCC2C1=CC(=O)OC1 (stereo not given in full),0,0,-,0,0
C[C@]12CCC3C(CC[C@@H]4C[C@H](O)CC[C@]34C)C1CCC2=O (stereo not given in full),0,0,0,0,0
CC[n+]1c(/C=C/N(C)c2ccccc2)sc2ccc(Cl)cc21,0,0,92,0,0
Cc1cc(C)n(-c2ccc(NN=C(C#N)C#N)cc2)n1,0,0,0,76,0
CC(=O)CC(c1ccc2c(c1)OCO2)c1c(O)c2ccccc2oc1=O (stereo not given),0,0,0,0,0
CCOC(=O)C1=C(NC(=S)NC(=O)c2ccccc2)c2ccccc2CC12CCCC2,0,50,0,0,0
Nc1nc(N)c2cnnn2n1,0,0,0,0,0
CCOP(=O)(CCP(=O)(OCC)OCC)OCC.C[CH2][Sn]([Cl])([Cl])[CH2]C,0,0,0,53,0
CCOC(=O)c1[nH]c2ccc(OC)cc2c1C(SCC(=O)O)c1ccc(C(F)(F)F)cc1 (stereo not given),0,0,0,0,0
Cc1ccc(S(=O)(=O)NP(=O)(Oc2ccccc2)Oc2ccccc2)cc1,0,0,0,0,0
COC(=O)C1=C(c2cccc(C#N)c2)C[C@@H]2CC[C@H]1N2C(=O)N1CCC(O)CC1,0,0,0,0,0
O=C1NC(=O)N(CCc2ccc(F)cc2)C(=O)/C1=C/c1cccs1,0,0,0,0,0
CC(=NNC(=S)N1CC2CCC(CC2)C1)c1nccs1,0,0,93,67,0
Cc1cccc(C(O)(C(=O)O)c2ccccc2)c1 (stereo not given),0,100,0,0,0
CC(C)OC(=O)C1C(=O)NC2(C)CC1c1ccccc1O2 (stereo not given),0,0,0,0,0
CCOc1cccc(CNCCc2c(C)[nH]c3ccc(OC(F)(F)F)cc23)c1O,0,107,?,0,0
CCC(c1nnnn1-c1ccc(OC)cc1)N1CCC(n2c(=O)[nH]c3ccccc32)CC1 (stereo not given),0,0,0,0,0
